In ChEMBL document CHEMBL1201862, “PubChem BioAssay data set” (2004):
Out of some 400,000 compounds screened, about 2,100 (0.53%) were called active. Not shown: some 14% with an inconclusive outcome. This is one part of a sample in which actives are shown more often than they occur. The rule behind the calls is not given here.

molecular target: Ataxin-2 (Homo sapiens) (UniProt Q99700); experiment: qHTS for Inhibitors of ATXN expression.; assay type: functional
Sequence (Q99700 whole entry): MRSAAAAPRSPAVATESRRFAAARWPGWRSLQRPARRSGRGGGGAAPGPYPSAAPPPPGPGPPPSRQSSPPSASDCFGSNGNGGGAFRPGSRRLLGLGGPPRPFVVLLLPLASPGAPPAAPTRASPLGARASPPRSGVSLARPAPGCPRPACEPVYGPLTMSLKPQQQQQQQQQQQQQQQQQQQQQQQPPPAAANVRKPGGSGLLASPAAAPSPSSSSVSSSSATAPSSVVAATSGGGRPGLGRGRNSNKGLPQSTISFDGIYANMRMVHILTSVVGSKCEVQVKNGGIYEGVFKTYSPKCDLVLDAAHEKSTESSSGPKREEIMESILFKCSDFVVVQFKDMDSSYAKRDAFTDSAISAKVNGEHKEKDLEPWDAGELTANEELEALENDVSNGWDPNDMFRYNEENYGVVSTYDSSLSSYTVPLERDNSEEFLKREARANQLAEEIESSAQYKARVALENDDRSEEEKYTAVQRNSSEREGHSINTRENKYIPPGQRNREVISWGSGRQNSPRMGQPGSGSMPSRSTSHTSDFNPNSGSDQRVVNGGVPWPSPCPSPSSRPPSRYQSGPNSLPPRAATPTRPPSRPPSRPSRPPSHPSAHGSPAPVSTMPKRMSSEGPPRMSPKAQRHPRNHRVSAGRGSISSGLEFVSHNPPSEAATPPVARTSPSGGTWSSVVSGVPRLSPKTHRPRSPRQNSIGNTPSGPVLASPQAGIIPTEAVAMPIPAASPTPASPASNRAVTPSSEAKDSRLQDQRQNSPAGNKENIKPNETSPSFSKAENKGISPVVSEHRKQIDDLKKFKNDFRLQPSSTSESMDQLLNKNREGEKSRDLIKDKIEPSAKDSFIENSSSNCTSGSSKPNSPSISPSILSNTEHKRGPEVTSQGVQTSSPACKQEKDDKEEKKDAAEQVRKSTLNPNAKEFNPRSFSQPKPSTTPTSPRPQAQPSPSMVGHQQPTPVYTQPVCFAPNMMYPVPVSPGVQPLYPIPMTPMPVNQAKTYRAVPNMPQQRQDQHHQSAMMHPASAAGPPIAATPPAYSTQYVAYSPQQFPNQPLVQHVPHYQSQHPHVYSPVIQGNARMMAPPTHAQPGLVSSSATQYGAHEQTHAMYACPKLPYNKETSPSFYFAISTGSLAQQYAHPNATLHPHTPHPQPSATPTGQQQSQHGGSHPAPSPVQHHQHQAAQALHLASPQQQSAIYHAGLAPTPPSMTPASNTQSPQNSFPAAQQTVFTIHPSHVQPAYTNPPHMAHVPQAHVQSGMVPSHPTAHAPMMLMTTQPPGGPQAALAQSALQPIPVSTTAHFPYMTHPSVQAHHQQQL

Row | Compound | Potency
1 | COc1ccc(/C=N/NC(=O)c2sccc2C)c2ccccc12 | inactive
2 | Cc1ccccc1N=C(S)NNC(=O)c1cccc(Br)c1 | inactive
3 | COc1ccc(C(=O)C(CCCCC(CN(C)C)C(=O)c2ccc(OC)cc2)CN(C)C)cc1 (stereo not drawn) | 31.6 µM (active)
4 | CC(C)c1ccccc1NC(=O)CN1C(=O)c2cccc3cccc1c23 | inactive
5 | CCOC(=O)c1cnc2nc(N3CCOCC3)nn2c1N | inactive
6 | Cc1ccc(SCc2c(C(=O)N/N=C/c3ccoc3)nnn2-c2nonc2N)cc1 | inactive
7 | O=C(c1ccc(Cl)cc1)C(CN1CCCCC1)c1ccccc1 (stereo not drawn) | 31.6 µM (active)
8 | CCC(C)Sc1cccc(-c2nc3cnccn3c2NC2CCCCC2)c1 (stereo not drawn) | inactive
9 | CC(C)OCCCN(C)C1CCN(S(=O)(=O)c2ccc(-c3cc(C(F)(F)F)no3)s2)CC1 | inactive
10 | CCCCCC(=O)NNC1=NCC(Cc2ccccc2)S1 (stereo not drawn) | inactive
11 | CCN(CC)CCNS(=O)(=O)c1ccc2c3c(cccc13)C(=O)N2 | inactive
12 | Cc1nc(N2CCN(c3ccccc3F)CC2)nc(O)c1C | inactive
13 | NC(=O)CC(NC(=O)c1ccc(Br)cc1)c1ccc(NC2CCCCCCC2)c([N+](=O)[O-])c1 (stereo not drawn) | 31.6 µM (active)
14 | COc1cc2sc3cc(NCCCN4CCOCC4)ccc3c(=O)c2cc1OC | inactive
15 | CCN(CC)c1ccc(-c2nc3cnccn3c2NC2CCCC2)cc1 | inactive
16 | Cc1cc(=O)n2nc(N3CCCC3C(=O)Nc3ccc(C(C)C)cc3)sc2n1 (stereo not drawn) | inactive
17 | CCOC(=O)c1cnc2ccc(C)cc2c1Nc1ccc(N(CC)CC)cc1 | 28.2 µM (active)
18 | COc1cc2c(cc1OC)C(SC)=NC1(CCCC1)C2 | 35.5 µM (active)
19 | COC(=O)c1c(C(=O)OC)c2c(-c3ccccc3)cc3cccc1n32 | inactive
20 | c1ccc(CN2CCN(Cc3nnc(-c4ccccc4)o3)CC2)cc1 | inactive
21 | CCOC(=O)COc1ccc2c(C#N)c3ccccn3c2c1 | inactive
22 | COc1ccc(Cc2noc(CN(C)CCN3CCc4ccccc4C3)n2)cc1OC | inactive
23 | c1csc(CNc2nc(Oc3ccncc3)c3sccc3n2)c1 | inactive
24 | CCCC(C)NC(=O)c1cc(S(=O)(=O)N2CCCCCC2)ccc1OC (stereo not drawn) | inactive
25 | Cc1nc(SCc2ccccc2)nc2c1CCC2 | inactive

Row | Compound | Potency
26 | COc1ccc(OC)c(S(=O)(=O)N2CCN(c3ccccc3)CC2)c1 | inactive
27 | O=C1Nc2ccc(S(=O)(=O)NCC3CCCO3)c3cccc1c23 (stereo not drawn) | inactive
28 | FC(F)(F)c1cc(CCN2CCNC[C@@H]2Cc2ccccc2)cc(C(F)(F)F)c1 | 25.1 µM (active)
29 | NSc1nc(N)c2nc(-c3ccccc3)c(-c3ccccc3)nc2n1 | inactive
30 | COc1cccc2sc(N(CCCN(C)C)C(=O)C(c3ccccc3)c3ccccc3)nc12 | 39.8 µM (active)
31 | O=C1/C(=C/c2ccco2)SC(=S)N1CCC(=O)N1CCCCC1CCO (stereo not drawn) | 17.8 µM (active)
32 | COc1cc(/C=C2\CC/C(=C\c3cc(OC)c(O)c(OC)c3)C2=O)cc(OC)c1O | 28.2 µM (active)
33 | CCCOC(=O)c1cccc(Nc2nc(-c3cccnc3)nc3ccccc23)c1 | 35.5 µM (active)
34 | Cc1cccc(NC(=O)c2sc3nc4c(c(-c5ccco5)c3c2N)CCC4)c1 | inactive
35 | O=C(O)c1ccc(NS(=O)(=O)c2ccc(N3CCCC3)c([N+](=O)[O-])c2)cc1 | inactive
36 | CC(C)N=C(S)NN=C1c2ccccc2-c2ccccc21 | inactive
37 | Nc1c(-c2ccc3c(c2)OCCO3)oc2ccccc2c1=O | inactive
38 | O=S(=O)(/C=C/c1ccccc1)NCc1ccccc1Cl | inactive
39 | CCC1Cc2c(nc(N)c3c(N)nc(N4CCCCC4)c(C#N)c23)O1 (stereo not drawn) | inactive
40 | CCN(CC)c1ccc(C(=O)OCC(=O)N(C(C)C)C(C)C)cc1 | inactive
41 | CCCCCCN1C[C@@H](n2cc(-c3ccc(F)cc3)nn2)[C@H](O)C[C@@H]1c1ccc(OC)cc1 | 35.5 µM (active)
42 | O=C1C=C(N(CCO)Cc2ccccc2)c2ccccc2C1=O | 29.9 µM (active)
43 | CC(C)(C)c1cc2ncnc(N3CCCCC3)c2s1 | inactive
44 | COC(=O)[C@@H]1CCCN1C(=O)c1cnn(-c2ncc3c(n2)-c2ccccc2CCC3)c1C1CC1 | inactive
45 | COc1ccc(CN(C)C(S)=Nc2ccc(Cl)cc2)cc1 | inactive
46 | CC(=O)C1=NN(c2ccccc2)C(c2ccc3c(c2)OCO3)N1c1ccccc1 (stereo not drawn) | inactive
47 | COn1c(C)c(C)c2c3nonc3ccc21 | inactive
48 | C/C(CC1CC2=C(CC1(C)C)C(C)(C)CCC2)=N\NC(N)=S (stereo not drawn) | 35.5 µM (active)
49 | Oc1ccc(-c2nccc(-c3ccc(Cl)cc3)n2)cc1 | inactive
50 | CCCCCCSc1ccc(-c2nc3cnccn3c2NC2CCCCC2)cc1 | inactive

Row | Compound | Potency
51 | COC(=O)c1cc(-n2cccc2)ccc1N1CCOCC1 | inactive
52 | CCOc1cc(-c2noc(-c3ccncc3)n2)cc(Br)c1OC | 44.7 µM (active)
53 | Cc1ccc(CNC(=O)CS(=O)(=O)Cc2nc(-c3ccccc3F)oc2C)cc1 | inactive
54 | CC(=O)Oc1c(-c2ccc(Br)o2)oc2ccccc2c1=O | inactive
55 | CN(C)C(=S)N=Nc1[nH]c2ccccc2c1O | 1.12 µM (active)
56 | O=C(Cn1nc(C(F)(F)F)c2c1CCCC2)Nc1ccc(Cl)cc1 | 39.8 µM (active)
57 | COc1cccc(C(=O)Nc2cccc(-c3ccc(N4CCOCC4)nn3)c2)c1OC | inactive
58 | CC(C)C(OC(=O)c1ccccc1)c1nccc2ccccc12 (stereo not drawn) | inactive
59 | CCOc1ccccc1-n1c(C)cc(C=O)c1C | inactive
60 | COc1ccc(C2=NN3C(C2)c2ccccc2OC3c2cccs2)cc1 (stereo not drawn) | inactive
61 | CCN(CC)c1ccc(C(=O)c2cnc(/N=C/N(C)C)s2)cc1 | inactive
62 | Cn1c(N)c(C(=O)COC(=O)CC(NC(=O)c2ccccc2Cl)c2ccccc2)c(=O)n(C)c1=O (stereo not drawn) | inactive
63 | O=C(Cn1ncc(Cl)c(Cl)c1=O)N1CCN(Cc2ccccc2)CC1 | 39.8 µM (active)
64 | Cc1cc(C)nc(N(C#N)Cc2ccc(Cl)cc2)n1 | inactive
65 | COc1ccccc1C1=NC(c2ccccc2)CN1c1ccccc1 (stereo not drawn) | inactive
66 | O=C(CCN1CCCC1Cc1ccccc1)c1ccc2c(c1)OCCO2 (stereo not drawn) | 31.6 µM (active)
67 | CCN(CC(=O)Nc1ccc(NC(C)=O)cc1)C(=O)CSC(=S)N1CCCC1 | 3.55 µM (active)
68 | O=C(NOC(=O)c1c(F)cccc1Cl)c1ccc(Cl)c(Cl)c1 | inactive
69 | O=C(CCl)Nc1cccc2ncccc12 | 31.6 µM (active)
70 | CCOC(=O)Cc1csc(NC(=O)COc2ccc3c(C)cc(=O)oc3c2)n1 | inactive
71 | CC(=O)N1CCSc2ccc(S(=O)(=O)N3CCC(C)CC3)cc21 | inactive
72 | CCN(CC)C(=O)CSC(Nc1cccc(F)c1)=C(C#N)C#N | inactive
73 | CCN(CCCNC(=O)c1cc2cc3ccc(OC)cc3nc2s1)c1cccc(C)c1 | 39.8 µM (active)
74 | CCN(CCNC(=O)C1CCC(=O)N1Cc1ccc(C)cc1)c1ccccc1 (stereo not drawn) | inactive
75 | Cc1c(C(=O)Nc2nc3ccccc3[nH]2)oc2ccccc12 | 39.8 µM (active)

Row | Compound | Potency
76 | CCC(=O)Oc1ccc2c(c1)OC1(OC(C)=O)OC(C)CC1=C2C (stereo not drawn) | inactive
77 | COc1ccc(C(=O)N2CCOC2CNC(=O)C(=O)NCc2ccc3c(c2)OCO3)cc1 (stereo not drawn) | inactive
78 | CSc1ccc(NC(=O)NCCCN2CCC(Cc3ccccc3)CC2)cc1 | 39.8 µM (active)
79 | O=C(Nc1nccs1)c1cccnc1O | inactive
80 | CCCCC[C@H](C)N1C[C@H](COCc2ccccc2)Oc2cc(N3CC[C@H](N(C)C)C3)ccc2S1(=O)=O | 39.8 µM (active)
81 | Cc1ccc2c(Cl)cc(Cl)c(OCC(=O)NC(C)(C)C)c2n1 | inactive
82 | O=C(NC1CCCc2ccccc21)c1ccccc1Cl (stereo not drawn) | inactive
83 | CCOC(=O)[C@]12CCCC=C1N(Cc1ccc(Cl)cc1Cl)C(=O)[C@H](CC(=O)NCc1ccc(OC)c(OC)c1)C2 | 39.8 µM (active)
84 | Cc1cc(C)c2c(N)c3cccc(C)c3nc2n1 | inactive
85 | O=C(NC(CC(=O)N1CCN(c2ccccc2)CC1)c1ccccc1)c1ccccc1 (stereo not drawn) | inactive
86 | CC(C)(CNC(=O)c1ccc(S(=O)(=O)Nc2cccc(C(F)(F)F)c2)cc1)N1CCOCC1 | inactive
87 | Cc1ccc2nc3c(cc(C(=O)NCC4CCCO4)c(=N)n3C(C)C)c(=O)n2c1 (stereo not drawn) | inactive
88 | O=C(Cc1cc(O)nc(O)n1)NCCN1CCOCC1 | inactive
89 | CC(c1ccccc1)N(C)C(=O)CN1CCN(S(=O)(=O)c2ccc3c(c2)OCCCO3)CC1 (stereo not drawn) | inactive
90 | COc1ccc(-c2cc(C(F)(F)F)c3c(N)c(C(=O)NCCSC)sc3n2)cc1 | inactive
91 | COc1ccc(/C=N/NC(=O)c2[nH]c3ccc(Cl)cc3c2-c2ccccc2)c(C(=O)O)c1OC | inactive
92 | CCOc1ccc2nc3cc(N=Nc4ccc(N)nc4N)ccc3c(N)c2c1 | 10.6 µM (active)
93 | COCC(C)OC(=O)c1c(N)n(CC(C)C)c2nc3ccccc3nc12 (stereo not drawn) | inactive
94 | SC1=C2CCCCCC2=NC2(CCCCCC2)S1 | 44.7 µM (active)
95 | CC(=O)N1CCN(S(=O)(=O)c2ccc(F)c(Cl)c2)CC1 | inactive
96 | O=C(Cc1ccccc1)NCc1nnc(S)n1-c1ccc(Br)cc1 | inactive
97 | COc1ccc(C2c3ccc4ccccc4c3Oc3ncn(CCN4CCOCC4)c(=N)c32)cc1 (stereo not drawn) | 14.1 µM (active)
98 | Cc1ccc(CNC(=O)C2CCN(c3nnc(N4CCCC4=O)s3)CC2)cc1 | inactive
